The values below come from PubChem BioAssay (Tox21).

A short description of assay [1]: qHTS assay to identify small molecule antagonists of the thyroid receptor (TR) signaling pathway (AID 743065). Note: nearly all actives have a fitted effect of over 55% in size. The method, boiled down: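 GH3.TRE-Luc rat pituitary cells (two TREs driving luciferase) were dosed with compound, then stimulated with 1 nM T3 (final) for 23.5 h at 37 C. ONE-Glo luminescence was the read-out, with CellTiter-Fluor fluorescence as the cytotoxicity counter-screen.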
Background: Quantitative high-throughput screening tests each substance at several concentrations.

In assay [2] the test system is thyroid hormone receptor (rat, GH3 cells). The assay is described as follows: qHTS assay to identify small molecule agonists of the thyroid receptor (TR) signaling pathway (AID 743066; calls by dose curve).
Assay [3] deals with Estrogen receptor (Homo sapiens) (UniProt P03372). The assay is described as follows: qHTS assay to identify small molecule antagonists of the estrogen receptor alpha (ER-alpha) signaling pathway (AID 743069; active = well fitted curve in the direction sought with a large enough effect in the signal ratio in the repeat runs, not every such curve was filed as active; the % refers to the signal ratio). The method, boiled down: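 Reporter cells (ER-alpha-bla, HEK293 background) are conditioned overnight in stripped-serum medium (2% charcoal-stripped FBS). Compound and 17beta-estradiol exposure runs 18 hr at 37C, 5% CO2.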

Assay [4] can be described thus: qHTS assay to identify small molecule antagonists of the estrogen receptor alpha (ER-alpha) signaling pathway - cell viability counter screen (AID 743074; calls by dose curve;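 note: HEK293 cells carrying ER-alpha-UAS-bla reporter stimulated with 17beta-estradiol; nearly all actives have a fitted effect of over 45% in size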).
Assay [5] has as its target Estrogen receptor (Homo sapiens) (UniProt P03372). The experiment in a line: qHTS assay to identify small molecule agonists of the estrogen receptor alpha (ER-alpha) signaling pathway (AID 743075; calls by dose curve;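 note: HEK293 GripTite cells with ER-alpha and UAS-driven beta-lactamase reporter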).
The target is the same in assay [6]. The experiment in a line: qHTS assay to identify small molecule agonists of the estrogen receptor alpha (ER-alpha) signaling pathway using the BG1 cell line (AID 743079). Note: nearly all actives have a fitted effect of over 20% in size. As to conditions: BG1Luc4E2 cells, ERE-luciferase agonist, 22 h.
The nature of assay [7]: qHTS assay to identify small molecule antagonists of the estrogen receptor alpha (ER-alpha) signaling pathway using the BG1 cell line (AID 743080; calls by dose curve;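 note: BG1 cells stimulated with 17beta-estradiol alongside compound; nearly all actives have a fitted effect of over 25% in size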). The gist of the method: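 BG1Luc4E2, endogenous ER-alpha, 4xERE-luc; 5 d charcoal-stripped FBS, phenol red free; 24 h plating; cpd + 17beta-estradiol 21.5 h, 37 C/5% CO2; CellTiter-Fluor viability 30 min, then ONE-Glo luciferase 30 min RT.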

Assay [8] is described as follows: qHTS assay to identify small molecule antagonists of the estrogen receptor alpha (ER-alpha) signaling pathway using the BG1 cell line - cell viability counter screen (AID 743081).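 Note: compound given together with 17beta-estradiol as the ER stimulus; nearly all actives have a fitted effect of over 45% in size.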
Another assay deals with Aromatase (Homo sapiens) (UniProt P11511). The assay is described as follows: qHTS assay to identify aromatase inhibitors (AID 743083). Note: nearly all actives have a fitted effect of over 55% in size.
Assay [9] can be described thus: qHTS assay to identify aromatase inhibitors - cell viability counter screen (AID 743084).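 Note: cells stimulated with testosterone during compound exposure; nearly all actives have a fitted effect of over 55% in size.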
Assay [10] has as its target Aryl hydrocarbon receptor (Homo sapiens) (UniProt P35869). The experiment in a line: qHTS assay to identify small molecule that activate the aryl hydrocarbon receptor (AhR) signaling pathway (AID 743085).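 For activation: HG2L7.5c1 human HepG2 liver cells with stably integrated DRE-driven firefly reporter.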 Note: nearly all actives have a fitted effect of over 15% in size. Note: potency is the fitted concentration of half-maximal effect. The gist of the method:
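Luminescence (ONE-Glo) from a dioxin-responsive-element luciferase reporter in HG2L7.5c1 HepG2 cells after 24 hr compound exposure at 37C; viability measured by CellTiter-Fluor fluorescence beforehand.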

Assay [11] is described as follows: qHTS assay to identify small molecule that activate the aryl hydrocarbon receptor (AhR) signaling pathway - cell viability counter screen (AID 743086).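 Note: HepG2 liver cells carrying the AhR DRE luciferase reporter; nearly all actives have a fitted effect of over 45% in size.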 The method, boiled down:
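HepG2-AhR-luc (HG2L7.5c1) cells, 4000/well, treated 24 h at 37 C with compound; viability measured as CellTiter-Fluor fluorescence after 30 min in the same wells as the luciferase read.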

Assay [12] has as its target Peroxisome proliferator-activated receptor gamma (Homo sapiens) (UniProt P37231). The experiment in a line: qHTS assay to identify small molecule agonists of the peroxisome proliferator-activated receptor gamma (PPARg) signaling pathway (AID 743094; active = well fitted activation curve with a large enough effect in the signal ratio in the repeat runs, not every such curve was filed as active; the % refers to the signal ratio). The method, boiled down: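 Compounds dissolved in DMSO were added to PPARg UAS-bla HEK293H cells for 17 h at 37C, and reporter expression was quantified by fluorescence intensity after 1 h with LiveBLAzer B/G FRET substrate.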

Assay [13] shares this target. The assay is described as follows: qHTS assay to identify small molecule antagonists of the peroxisome proliferator-activated receptor gamma (PPARg) signaling pathway (AID 743191; calls by dose curve; note: nearly all actives have a fitted effect of over 30% in size). The method, boiled down: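 GeneBLAzer PPARg UAS-bla HEK293H cells, 5 h post-plating, exposed to compounds 17 h at 37C. LiveBLAzer B/G FRET substrate added for 1 h at room temperature; beta-lactamase reporter read by fluorescence intensity.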

A short description of assay [14]: qHTS assay to identify small molecule antagonists of the peroxisome proliferator-activated receptor gamma (PPARg) signaling pathway - cell viability counter screen (AID 743194). Note: nearly all actives have a fitted effect of over 55% in size. The note with it: Potency: co-treated with 50 nM rosiglitazone. The gist of the method:
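Cytotoxicity counter screen in PPARg-bla HEK293H cells, same wells as reporter assay. Compounds plus 50 nM rosiglitazone (final) for 17 h at 37 C, then viability read by CellTiter-Glo luminescence.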

Assay [15] can be described thus: qHTS assay for small molecule agonists of the antioxidant response element (ARE) signaling pathway - cell viability counter screen (AID 743203; calls by dose curve; note: nearly all actives have a fitted effect of over 55% in size). The gist of the method:
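Following 16 hrs of compound treatment at 37C, HepG2 cells with an ARE-controlled beta-lactamase gene were lysed with CellTiter-Glo. Luminescence was read after 30 min at room temperature.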

Assay [16] in a line: qHTS assay to identify small molecule agonists of the peroxisome proliferator-activated receptor delta (PPARd) signaling pathway - cell viability counter screen (AID 743211). Note: nearly all actives have a fitted effect of over 55% in size. The gist of the method:
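Viability was measured as CellTiter-Glo luminescence (30 min, room temperature) in the same wells as the beta-lactamase readout. GeneBLAzer PPARd UAS-bla HEK293H cells received compound after 5 h plating and were incubated 17 h at 37 C.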

A short description of assay [17]: qHTS assay for small molecule agonists of the antioxidant response element (ARE) signaling pathway (AID 743202; active = well fitted activation curve with a large enough effect in the signal ratio in the repeat runs, not every such curve was filed as active; the % refers to the signal ratio). The method, boiled down: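 Agonist mode reporter screen: HepG2 cells with ARE-controlled beta-lactamase are incubated with test compounds for 16 h at 37 C, and beta-lactamase activity is measured as fluorescence of cleaved B/G FRET substrate.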
A short description of assay [18]: qHTS assay for small molecule activators of the heat shock response signaling pathway - cell viability counter screen (AID 743209). Note: nearly all actives have a fitted effect of over 50% in size. The method, boiled down:
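Readout: CellTiter-Glo luminescence, 30 min at room temperature. System: HSE-bla HeLa cells, 1500/well, plated overnight. Treatment: compounds in DMSO, 5 h at 37 C.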

Assay [19] in a line: qHTS assay for small molecule activators of the heat shock response signaling pathway (AID 743210; active = well fitted activation curve with a large enough effect in the signal ratio in the repeat runs, with a control signal flat, not every such curve was filed as active; the % refers to the signal ratio;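 note: HeLa cells with beta-lactamase reporter driven by heat shock elements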). The method, boiled down:
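Quantitative high-throughput format using an engineered HeLa line in which heat shock response elements drive beta-lactamase; after 5 h with compound, cells received a B/G FRET substrate and fluorescence was read.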

Values joined by “and” are separate entries in the source; they are usually repeats but may differ in a detail not shown here. Equal values may be shown once. Inconclusive results are not listed. Unmarked numbers belong to inactive results. Active and inactive are the calls of the source. Unless noted, calls come from the whole dose curve; as a rule, active = well fitted curve in the direction sought with a large enough effect in the repeat runs; inconclusive = weak or mixed curves; inactive = no such curve, though single readings can be large; an effect the other way counts as inactive or inconclusive.
% is set by controls: 0 for no effect and ±100 for the full control effect.

Chain of Estrogen receptor (Homo sapiens) (P03372 whole entry, looked up): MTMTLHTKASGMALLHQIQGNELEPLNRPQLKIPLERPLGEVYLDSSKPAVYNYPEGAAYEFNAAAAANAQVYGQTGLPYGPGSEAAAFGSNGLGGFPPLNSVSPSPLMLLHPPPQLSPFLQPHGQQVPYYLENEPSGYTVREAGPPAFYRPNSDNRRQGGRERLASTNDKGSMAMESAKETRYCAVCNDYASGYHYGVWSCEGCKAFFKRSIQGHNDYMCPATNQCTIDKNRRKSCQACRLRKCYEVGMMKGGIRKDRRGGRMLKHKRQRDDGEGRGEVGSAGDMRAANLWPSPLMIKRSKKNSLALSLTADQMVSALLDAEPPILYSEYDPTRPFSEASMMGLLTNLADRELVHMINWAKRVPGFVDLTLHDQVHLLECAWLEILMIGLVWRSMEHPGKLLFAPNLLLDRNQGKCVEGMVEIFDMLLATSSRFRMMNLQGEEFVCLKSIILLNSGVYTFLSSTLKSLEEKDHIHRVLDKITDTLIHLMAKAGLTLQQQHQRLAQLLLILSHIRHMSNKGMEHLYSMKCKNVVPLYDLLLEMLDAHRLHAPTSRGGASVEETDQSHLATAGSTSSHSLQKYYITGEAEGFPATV
Chain of Peroxisome proliferator-activated receptor gamma (Homo sapiens) (P37231 whole entry, looked up): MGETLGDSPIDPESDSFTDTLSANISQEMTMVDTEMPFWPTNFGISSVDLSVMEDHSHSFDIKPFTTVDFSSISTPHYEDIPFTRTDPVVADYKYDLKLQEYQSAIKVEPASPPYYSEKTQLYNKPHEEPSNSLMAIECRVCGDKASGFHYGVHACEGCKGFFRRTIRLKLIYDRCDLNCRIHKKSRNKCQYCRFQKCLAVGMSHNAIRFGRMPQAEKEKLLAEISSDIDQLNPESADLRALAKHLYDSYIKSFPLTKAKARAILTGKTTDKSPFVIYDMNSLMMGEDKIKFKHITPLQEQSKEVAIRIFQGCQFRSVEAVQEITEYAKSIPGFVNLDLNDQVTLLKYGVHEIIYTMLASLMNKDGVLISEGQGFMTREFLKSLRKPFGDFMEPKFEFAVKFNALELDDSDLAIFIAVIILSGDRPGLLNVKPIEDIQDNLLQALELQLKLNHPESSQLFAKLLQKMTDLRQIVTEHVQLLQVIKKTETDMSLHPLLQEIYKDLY
Chain of Aryl hydrocarbon receptor (Homo sapiens) (P35869 whole entry, looked up): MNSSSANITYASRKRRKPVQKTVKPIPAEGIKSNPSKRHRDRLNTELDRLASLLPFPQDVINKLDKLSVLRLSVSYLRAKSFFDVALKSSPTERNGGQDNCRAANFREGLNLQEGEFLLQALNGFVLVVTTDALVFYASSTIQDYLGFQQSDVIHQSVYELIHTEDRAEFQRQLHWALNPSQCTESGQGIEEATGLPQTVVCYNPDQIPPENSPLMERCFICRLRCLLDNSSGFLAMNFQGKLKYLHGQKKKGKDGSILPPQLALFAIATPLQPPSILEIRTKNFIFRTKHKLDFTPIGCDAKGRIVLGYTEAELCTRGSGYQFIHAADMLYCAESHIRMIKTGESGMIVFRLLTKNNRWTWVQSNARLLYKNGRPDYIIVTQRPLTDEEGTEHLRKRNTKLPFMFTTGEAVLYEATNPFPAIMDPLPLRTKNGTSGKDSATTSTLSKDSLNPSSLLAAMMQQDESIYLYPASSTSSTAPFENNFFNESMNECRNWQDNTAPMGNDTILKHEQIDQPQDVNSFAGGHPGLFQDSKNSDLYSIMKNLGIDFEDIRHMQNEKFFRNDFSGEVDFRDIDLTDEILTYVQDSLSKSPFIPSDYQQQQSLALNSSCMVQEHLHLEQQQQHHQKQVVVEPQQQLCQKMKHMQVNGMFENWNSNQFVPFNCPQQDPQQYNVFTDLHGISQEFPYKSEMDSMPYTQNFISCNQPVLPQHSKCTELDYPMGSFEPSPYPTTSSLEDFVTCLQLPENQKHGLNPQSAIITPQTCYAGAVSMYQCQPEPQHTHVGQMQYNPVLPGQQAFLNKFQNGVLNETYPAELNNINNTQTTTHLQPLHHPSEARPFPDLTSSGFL
Chain of Aromatase (Homo sapiens) (P11511 whole entry, looked up): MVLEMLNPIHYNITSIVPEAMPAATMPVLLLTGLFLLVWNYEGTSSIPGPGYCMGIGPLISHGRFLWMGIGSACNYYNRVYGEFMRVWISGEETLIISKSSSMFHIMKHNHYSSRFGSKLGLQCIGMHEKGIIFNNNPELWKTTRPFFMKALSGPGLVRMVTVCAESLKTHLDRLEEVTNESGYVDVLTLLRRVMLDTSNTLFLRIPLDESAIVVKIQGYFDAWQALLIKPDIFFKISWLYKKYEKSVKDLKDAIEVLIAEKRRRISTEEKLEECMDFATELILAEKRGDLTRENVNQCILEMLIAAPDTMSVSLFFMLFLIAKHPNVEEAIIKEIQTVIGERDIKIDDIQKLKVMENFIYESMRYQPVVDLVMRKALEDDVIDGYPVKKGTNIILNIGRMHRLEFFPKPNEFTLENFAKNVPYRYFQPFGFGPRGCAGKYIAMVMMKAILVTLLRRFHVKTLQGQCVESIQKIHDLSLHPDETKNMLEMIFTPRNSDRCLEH

In the case of `CCC/C(=N\OCC)C1=C(O)CC(CC(C)SCC)CC1=O` (configuration not stated), the Potency result in assay [1], in assay [2], in assay [3], in [5], in assay [7] and in assay [8] was “inactive” throughout. Besides, the Potency result (in the assay with Aromatase (Homo sapiens); in assay [9]; in assay [10]; in assay [13]; in assay [14]; in assay [15]) was “inactive” throughout. Besides, the Potency entry in assay [16] was “inactive”. The compound was classed as inactive in [4], in [11] and in assay [12]. In [6] (at 95 µM (top of the series)), the activation is -1.67%.
On to `N#Cc1ccncc1`, for which the Potency result in [1], in assay [2], in assay [3], in assay [5], in [7] and in assay [8] was “inactive” in each case. Further, the Potency entry (in the assay with Aromatase (Homo sapiens); in assay [9]; in assay [10]; in assay [13]; in assay [17]; in assay [15]) was “inactive” each time. Further, the Potency entry in assay [18] and in assay [16] was “inactive” each time. The call in [4], in [11], in [12] and in assay [19] was inactive. Besides, the activation in assay [6] (at 95 µM (top of the series)) was 1.2%.
Consider `CCCCN(CCCCO)N=O`, for which the Potency result in assay [1], in assay [2], in [3], in assay [5], in [7] and in assay [8] was “inactive” throughout. The Potency entry (in the assay with Aromatase (Homo sapiens); in assay [9]; in assay [10]; in assay [13]; in assay [14]; in [17]) was “inactive” in each case. Also, the Potency result in assay [18] and in assay [16] was “inactive” throughout. The compound was called inactive in [4], in assay [11], in assay [12] and in assay [19]. For the same compound, the activation in assay [6] (at 70.3 µM (top of the series)) is -3.24%.
On to `Cc1nnc2n1-c1sc(CCC(=O)N3CCOCC3)cc1C(c1ccccc1Cl)=NC2`, for which the Potency result in assay [1], in [2], in assay [3], in [5], in assay [7] and in assay [8] was “inactive” throughout. Besides, the Potency entry (in the assay with Aromatase (Homo sapiens); in assay [9]; in assay [10]; in [14]; in assay [17]; in assay [15]) was “inactive” throughout. Further, the Potency result in assay [18] and in [16] was “inactive” in each case. The call in [4], in assay [11], in assay [12] and in assay [19] was inactive. Moreover, the activation in [6] (at 70.3 µM (top of the series)) was -7.93% and -17.7%.
With `O=P(O)(Oc1ccccc1)Oc1ccccc1`, the Potency result in assay [1], in assay [2], in assay [3], in [5], in assay [7] and in [8] was “inactive” in each case. The Potency entry (in the assay with Aromatase (Homo sapiens); in assay [9]; in [10]; in assay [13]; in [14]; in [17]) was “inactive” each time. Further, the Potency entry in assay [15] and in assay [16] was “inactive” each time. Further, the compound was called inactive in assay [4], in [11], in [12] and in assay [19]. The activation in [6] (at 70.3 µM (top of the series)) was 1.22%.
In the case of `CCOP(=S)(OCC)Oc1nc(Cl)n(C(C)C)n1`, the Potency entry in assay [1], in assay [2], in [3], in [5], in [7] and in [8] was “inactive” throughout. The Potency result (with Aromatase (Homo sapiens); in [9]; in assay [13]; in [14]; in [17]; in assay [18]) was “inactive” in each case. Moreover, in assay [16], the Potency entry was “inactive”. Also, the outcome in assay [4], in assay [11], in assay [12] and in assay [19] was inactive. Moreover, the activation in [6] (at 70.3 µM (top of the series)) was 5.59%. Further, the Potency in assay [10] was 10.9 µM (active).
For the compound `CC(C)NCC(O)c1ccc(N)c(C#N)c1` (configuration not stated), the Potency result in assay [1], in assay [2], in [3], in assay [5], in [7] and in assay [8] was “inactive” throughout. Besides, the Potency result (with Aromatase (Homo sapiens); in [9]; in assay [10]; in assay [13]; in assay [14]; in [17]) was “inactive” throughout. For the same compound, the Potency entry in assay [15], in assay [18] and in assay [16] was “inactive” throughout. The compound was classed as inactive in [4], in assay [11], in assay [12] and in [19]. Further, in [6] (at 70.3 µM (top of the series)), the activation was -15.4%.
